Test results published in PubChem BioAssay (EPA / NIEHS).
Several values for one entry are separate records, joined by “and”; a condition that tells them apart may be missing. Equal values may be shown once. The source holds several records for some structures; these can differ, active in one and inactive in another. Activity calls are given as the source filed them. How the source made its calls: active means hit-call score of the fitted dose curve at least 0.9, where 1 is the maximum; inactive means score below 0.9.

How the values were obtained:
[1] = read-out: Macrophage colony-stimulating factor (MCSF), CSF1 (gene 1435); assay: BSK_hDFCGF_MCSF: BioMAP Diversity Plus: hDFCGF Assay for Macrophage colony-stimulating factor (MCSF) Biomarker Activity (AID 2283060); conditions: primary human foreskin fibroblasts; actives raise or lower the signal
Summary of the method: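 Human foreskin primary fibroblasts were treated with test chemical for 24 h, and M-CSF was then measured by ELISA. Data were fitted bidirectionally against DMSO as the negative control and activity baseline.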

[2] = BSK_hDFCGF_SRB: Viability Assessment in the BioMAP Diversity Plus: hDFCGF Assay (AID 2283061); conditions: primary human foreskin fibroblasts;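 further: cells exposed to compound for 24 h before the read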
Summary of the method: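 Human foreskin primary fibroblasts were treated with compound and assessed 24 h after dosing. Total protein was measured by sulforhodamine B staining (0.1% SRB after 10% TCA fixation, 560 nm read) as a cytotoxicity marker, with bidirectional fitting against DMSO baseline.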

[3] = read-out: TIMP metallopeptidase inhibitor 1 (TIMP1), TIMP1 (gene 7076); assay: BSK_hDFCGF_TIMP1: BioMAP Diversity Plus: hDFCGF Assay for TIMP metallopeptidase inhibitor 1 (TIMP1) Biomarker Activity (AID 2283062); conditions: primary human foreskin fibroblasts; actives raise or lower the signal
Summary of the method: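 Primary human foreskin fibroblasts in the hDFCGF system were dosed with compound for 24 h, then TIMP-1 was measured by ELISA. Activity was fitted bidirectionally relative to DMSO control; parallel SRB staining assessed cytotoxicity.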

[4] = read-out: Monokine induced gamma interferon (MIG), CXCL9 (gene 4283); assay: BSK_hDFCGF_MIG: BioMAP Diversity Plus: hDFCGF Assay for Monokine induced gamma interferon (MIG) Biomarker Activity (AID 2283063); conditions: primary human foreskin fibroblasts; actives raise or lower the signal
Summary of the method: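 ELISA read-out of MIG from primary human dermal fibroblasts 24 h post-dosing. Gain or loss of signal fitted bidirectionally, DMSO as baseline.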

[5] = read-out: Matrix Metallopeptidase 1 (MMP1), MMP1 (gene 4312); assay: BSK_hDFCGF_MMP1: BioMAP Diversity Plus: hDFCGF Assay for Matrix Metallopeptidase 1 (MMP1) Biomarker Activity (AID 2283064); conditions: primary human foreskin fibroblasts; actives raise or lower the signal
Summary of the method: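 hDFCGF primary fibroblasts (human foreskin); chemical added; 24 h; MMP1 by ELISA; bidirectional fit vs DMSO.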

[6] = read-out: Vascular cell adhesion molecule 1 (VCAM1), VCAM1 (gene 7412); assay: BSK_hDFCGF_VCAM1: BioMAP Diversity Plus: hDFCGF Assay for Vascular cell adhesion molecule 1 (VCAM1) Biomarker Activity (AID 2283065); conditions: primary human foreskin fibroblasts; actives raise or lower the signal;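 further: VCAM-1 protein level quantified by ELISA after 24 h chemical exposure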
Summary of the method: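 Primary human foreskin fibroblasts (hDFCGF system) were dosed with chemical and VCAM-1 was measured by ELISA 24 h later. Bidirectional curve fitting used DMSO as negative control and activity baseline.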

[7] = read-out: Plasminogen activator inhibitor-1 (PAI1), SERPINE1 (gene 5054); assay: BSK_hDFCGF_PAI1: BioMAP Diversity Plus: hDFCGF Assay for Plasminogen activator inhibitor-1 (PAI1) Biomarker Activity (AID 2283066); conditions: primary human foreskin fibroblasts; actives raise or lower the signal
Summary of the method: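 Primary dermal fibroblasts (human foreskin), hDFCGF system; compound 24 h; PAI-1 by ELISA; bidirectional fit vs DMSO control.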

[8] = read-out: Intercellular Adhesion Molecule 1 (ICAM1), ICAM1 (gene 3383); assay: BSK_KF3CT_ICAM1: BioMAP Diversity Plus: KF3CT Assay for Intercellular Adhesion Molecule 1 (ICAM1) Biomarker Activity (AID 2283067); conditions: primary human keratinocytes with fibroblasts; actives raise or lower the signal
Summary of the method: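 Human keratinocyte plus foreskin fibroblast primary co-culture was exposed to chemical for 24 h. ICAM-1 was then quantified by ELISA, and the data were fit bidirectionally against DMSO as the negative control and baseline.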

[9] = read-out: Interferon-gamma inducible Protein 10 (IP10), CXCL10 (gene 3627); assay: BSK_KF3CT_IP10: BioMAP Diversity Plus: KF3CT Assay for Interferon-gamma inducible Protein 10 (IP10) Biomarker Activity (AID 2283068); conditions: primary human keratinocytes with fibroblasts; actives raise or lower the signal
Summary of the method: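 In a primary skin co-culture of keratinocytes and fibroblasts, IP-10 is quantified by ELISA at 24 h after dosing. SRB staining of parallel wells monitors overt toxicity. Curves are fitted both directions against DMSO.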

[10] = BSK_KF3CT_SRB: Viability Assessment in the BioMAP Diversity Plus: KF3CT Assay (AID 2283069); conditions: primary human keratinocytes with fibroblasts;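 further: fitted for both signal gain and loss against DMSO baseline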
Summary of the method: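 Keratinocytes co-cultured with foreskin fibroblasts (human primary); chemical added, 24 h; fix 10% TCA, stain 0.1% SRB, A560. Bidirectional fit vs DMSO.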

[11] = read-out: Interleukin-1 alpha (IL1a), IL1A (gene 3552); assay: BSK_KF3CT_IL1a: BioMAP Diversity Plus: KF3CT Assay for Interleukin-1 alpha (IL1a) Biomarker Activity (AID 2283070); conditions: primary human keratinocytes with fibroblasts; actives raise or lower the signal
Summary of the method: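 Chemicals were dosed onto co-cultured human keratinocytes and foreskin fibroblasts, IL-1a was quantified by ELISA at 24 h, and activity was fitted in both directions relative to DMSO controls.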

[12] = read-out: TIMP metallopeptidase inhibitor 2 (TIMP2), TIMP2 (gene 7077); assay: BSK_KF3CT_TIMP2: BioMAP Diversity Plus: KF3CT Assay for TIMP metallopeptidase inhibitor 2 (TIMP2) Biomarker Activity (AID 2283071); conditions: primary human keratinocytes with fibroblasts; actives raise or lower the signal
Summary of the method: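 Cells: human keratinocytes co-cultured with foreskin fibroblasts. Treat with chemical, 24 h. Measure TIMP-2 by ELISA; fit curves bidirectionally vs DMSO baseline.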

[13] = read-out: C-C motif chemokine 2 (Homo sapiens) (UniProt P13500); assay: BSK_KF3CT_MCP1: BioMAP Diversity Plus: KF3CT Assay for Monocyte Chemoattractant Protein 1 (MCP1/CCL2) Biomarker Activity (AID 2283073); conditions: primary human keratinocytes with fibroblasts; actives raise or lower the signal
Summary of the method: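 Human keratinocyte plus foreskin fibroblast primary co-culture exposed to chemical for 24 h. MCP-1 levels measured by ELISA. Bidirectional curve fitting relative to DMSO negative control as baseline.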

[14] = read-out: Matrix Metallopeptidase 9 (MMP9), MMP9 (gene 4318); assay: BSK_KF3CT_MMP9: BioMAP Diversity Plus: KF3CT Assay for Matrix Metallopeptidase 9 (MMP9) Biomarker Activity (AID 2283074); conditions: primary human keratinocytes with fibroblasts; actives raise or lower the signal;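 on AC50: MMP9 protein level quantified by ELISA in the co-culture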
Summary of the method: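 Human keratinocyte/foreskin fibroblast co-culture; compound added; 24 h; MMP-9 by ELISA; bidirectional fit vs DMSO baseline.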

[15] = read-out: urokinase plasminogen activator (uPA), PLAU (gene 5328); assay: BSK_KF3CT_uPA: BioMAP Diversity Plus: KF3CT Assay for urokinase plasminogen activator (uPA) Biomarker Activity (AID 2283075); conditions: primary human keratinocytes with fibroblasts; actives raise or lower the signal
Summary of the method: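 ELISA readout of uPA, analyzed for signal gain or loss relative to DMSO, from a human primary keratinocyte–foreskin fibroblast co-culture measured 24 h after chemical treatment.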

CD40, CD40 (gene 958) = assay: BSK_LPS_CD40: BioMAP Diversity Plus: LPS Assay for CD40 Biomarker Activity (AID 2283076); conditions: primary human HUVEC with PBMC; actives raise or lower the signal
Summary of the method: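 Primary human umbilical vein endothelial cells co-cultured with peripheral blood mononuclear cells, LPS-stimulated, were dosed with chemical and read 24 h later. CD40 levels were measured by ELISA and fitted bidirectionally against DMSO as negative control and baseline.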

[16] = read-out: E-selectin (Homo sapiens) (UniProt P16581); assay: BSK_LPS_Eselectin: BioMAP Diversity Plus: LPS Assay for Eselectin Biomarker Activity (AID 2283077); conditions: primary human HUVEC with PBMC; actives raise or lower the signal
Summary of the method: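 Human umbilical vein endothelial cells co-cultured with peripheral blood mononuclear cells under LPS stimulation; E-selectin measured by ELISA 24 h after chemical dosing. Activity fitted bidirectionally against DMSO as negative control and baseline.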

[17] = read-out: Interleukin-8 (IL8), CXCL8 (gene 3576); assay: BSK_LPS_IL8: BioMAP Diversity Plus: LPS Assay for Interleukin-8 (IL8) Biomarker Activity (AID 2283078); conditions: primary human HUVEC with PBMC; actives raise or lower the signal
Summary of the method: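 Human umbilical vein endothelial cells co-cultured with PBMC were stimulated with LPS; IL-8 levels were measured by ELISA 24 h after chemical dosing. Activity was fitted bidirectionally against DMSO as negative control and baseline.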

[18] = BSK_LPS_SRB: Viability Assessment in the BioMAP Diversity Plus: LPS Assay (AID 2283079); conditions: primary human HUVEC with PBMC;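 further: total protein by sulforhodamine B absorbance as a cytotoxicity measure; measured one day after compound addition; fitted in both directions against DMSO so loss or gain of signal counts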
Summary of the method: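 Human umbilical vein endothelial cells co-cultured with PBMC (LPS system) were dosed for 24 h. Total protein was stained with 0.1% sulforhodamine B after 10% TCA fixation, read at 560 nm, and fitted bidirectionally against DMSO baseline.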

[19] = read-out: Interleukin-1 alpha (IL1a), IL1A (gene 3552); assay: BSK_LPS_IL1a: BioMAP Diversity Plus: LPS Assay for Interleukin-1 alpha (IL1a) Biomarker Activity (AID 2283080); conditions: primary human HUVEC with PBMC; actives raise or lower the signal
Summary of the method: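 Human umbilical vein endothelial cells co-cultured with peripheral blood mononuclear cells were LPS-stimulated and exposed to test chemicals for 24 h. IL-1 alpha was quantified by ELISA, with bidirectional curve fitting against DMSO as the negative control and baseline.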

Measured: AC50

E-selectin (Homo sapiens), sequence (P16581 whole entry, looked up): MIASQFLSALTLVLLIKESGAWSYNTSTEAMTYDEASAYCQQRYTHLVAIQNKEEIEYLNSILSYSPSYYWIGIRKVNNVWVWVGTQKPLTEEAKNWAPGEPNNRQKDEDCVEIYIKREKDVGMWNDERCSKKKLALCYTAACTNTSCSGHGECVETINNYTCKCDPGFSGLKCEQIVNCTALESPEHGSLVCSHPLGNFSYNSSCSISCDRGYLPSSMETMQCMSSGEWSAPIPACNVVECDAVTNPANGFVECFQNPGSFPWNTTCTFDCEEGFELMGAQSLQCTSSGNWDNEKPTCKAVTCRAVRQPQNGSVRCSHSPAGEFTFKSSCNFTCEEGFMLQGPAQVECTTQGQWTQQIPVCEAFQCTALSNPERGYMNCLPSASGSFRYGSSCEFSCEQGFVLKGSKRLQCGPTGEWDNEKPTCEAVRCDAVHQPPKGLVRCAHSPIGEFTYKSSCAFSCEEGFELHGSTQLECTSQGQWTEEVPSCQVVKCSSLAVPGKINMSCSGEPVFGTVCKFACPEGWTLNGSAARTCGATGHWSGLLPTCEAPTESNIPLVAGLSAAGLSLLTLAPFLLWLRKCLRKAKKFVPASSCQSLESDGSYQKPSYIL

O=C(Cl)C(F)(F)C(F)(F)C(F)(F)C(F)(F)C(F)(F)C(F)(F)C(F)(F)C(F)(F)F
active: [2] 8.08 µM and 15.7 µM and 10.9 µM | [4] 21.7 µM and 44.1 µM and 30 µM | [6] 50.4 µM and 47.9 µM and 47 µM | [7] 47.5 µM and 48.5 µM and 54.6 µM | [9] 20.3 µM and 30 µM | [12] 45.7 µM and 50.2 µM and 49.8 µM | [13] 54.5 µM and 53.2 µM | [14] 43.6 µM and 47.6 µM and 54.8 µM | CD40, CD40 (gene 958) 20.1 µM and 48.8 µM | [16] 50.4 µM | [17] 51.2 µM | [18] 44.7 µM and 42.3 µM
inactive: [1] | [3] | [5] | [8] | [9] | [10] | [11] | [13] | [15] | CD40, CD40 (gene 958) | [16] | [17] | [18] | [19]

O=C(O)C(F)(F)C(F)(F)C(F)(F)C(F)(F)C(F)(F)C(F)(F)C(F)(F)C(F)(F)C(F)(F)C(F)(F)C(F)(F)C(F)(F)F
active: [1] 6.46 µM | [2] 6.27 µM | [4] 2.35 µM and 1.17 µM | [5] 1.6 µM | [6] 4.75 µM and 1.14 µM | [9] 22.5 µM | [11] 4.28 µM and 3.91 µM
inactive: [1] | [2] | [3] | [5] | [7] | [8] | [9] | [10] | [12] | [13] | [14] | [15] | CD40, CD40 (gene 958) | [16] | [17] | [18]
